# Compound activity (PubChem BioAssay)
# Shown are actives, neighbours in structure and some others; about 21% of the full set was active somewhere.
# Pf growth 48h: inhibits P. falciparum growth in the first generation, 48 h. P. falciparum luciferase growth in erythrocytes, 48 h. Potency, µM (doses to about 28.7 µM), inactives show at the top dose activity change, negative = inhibition, most hits filed as inhibitors. AID 504832. hit rate 5.9% among 310,000; note: potency is the fitted concentration of half-maximal effect; % is set by controls: 0 for no effect and ±100 for the full control effect
#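 Compounds are pin-transferred into medium, infected erythrocytes (2% hematocrit, 0.1% parasitemia final) are added, and plates sit one parasite generation at 37 C in 5% CO2. Detection reagent is then added and luminescence measured.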
# Cycloheximide cs: affects cycloheximide protein synthesis inhibition readout, counter-screen. cell reporter, cycloheximide protein synthesis inhibition counterscreen. max response, %. hit rate 12% among 300,000; in the data active = max response mostly above about 13%, no sharp cut-off; inactive = mostly below about 14%; note: read at 38.3 µM for the half of the compounds with a filed dose; 0% is about no effect
# HCV inhibitor: blocks hepatitis C virus. Huh7.5.1 HCVcc-Cre infection, luciferase reporter, 44 h. hit rate 3.4% among 340,000. AID 651820. Potency, µM (series often up to 41.8 µM), inactives show top-dose activity change, negative = inhibition, usual class: inhibitors; note: potency is the fitted concentration of half-maximal effect; % is set by controls: 0 for no effect and ±100 for the full control effect
#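 HCVcc-Cre virus at an moi near 0.5 was added right after compound to cells cultured 4 h from seeding (1,000 cells/well). Luciferase activity was determined 44 h later, 15 min after substrate addition at RT.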
# HCMV inh: blocks human cytomegalovirus replication; HFF cells, HCMV-luciferase reporter, 72 h; active compounds read low; hit rate 4.5% among 410,000; activity change, negative = inhibition, % at 57.5 µM; in the data active = activity change below about -60%; inconclusive = no clear call, values can overlap the other calls; inactive = above about -39%; note: % is set by controls: 0 for no effect and ±100 for the full control effect
#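 Cell-based, HFFs, 1000 cells/well, 16 h 37C; cpds in DMSO + HCMV-luc, MOI 1 PFU/cell; 72 h 37C; OneGlo luminescence after 5 min RT; norm. to buffer vs Salinomycin 10uM.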
# Pf growth 96h: P. falciparum growth inhibition at 96 hours; P. falciparum luciferase reporter growth, 96 h; Potency, µM (highest dose often 28.7 µM), without a hit: at the top dose activity change, negative = inhibition, most hits filed as inhibitors; AID 504834; hit rate 6.9% among 320,000; note: potency is the fitted concentration of half-maximal effect; % is set by controls: 0 for no effect and ±100 for the full control effect
#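 Compounds incubated with erythrocytes infected by luciferase-expressing P. falciparum (2% hematocrit, 0.05% parasitemia final) for 96 hours, 37 C in 5% CO2. Growth inhibition scored as decreased luciferase luminescence.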
# Shiga inhibitor: blocks Shiga toxin action in Vero cells; Vero cells, Shiga toxin protein synthesis inhibition reporter; hit rate 9.2% among 290,000; inhibition, % at 38.7 µM; AID 2315; in the data active = inhibition mostly above about 28%, no sharp cut-off; inactive = mostly below about 43%; note: 0% is about no effect
# * hit, by the source's call; ? = inconclusive; · = no result shown; [ ] = another dose, or the depositor's remark. Unless noted, calls come from the whole dose curve; as a rule, active = well fitted inhibition curve with a large enough effect; inconclusive = small, poorly fitted or top-dose-only effect, or another doubt; inactive = no such curve, though single readings can be large or run the other way.
SMILES,Pf growth 48h,Cycloheximide cs,HCV inhibitor,HCMV inh,Pf growth 96h,Shiga inhibitor
CCOc1ccccc1NC(=O)C(Cc1ccccc1)NS(=O)(=O)c1ccc2c(c1)oc(=O)n2C (centres undefined),·,·,·,-0.3,·,·
CCC(C(=O)NCCc1c[nH]c2ccc(C)cc12)c1ccccc1 (centres undefined),?,-1.0,?,10.4,14.7µM*,-3.7
Nc1nnc(/C=C/c2cccc([N+](=O)[O-])c2)s1,88.9%,41.6*,14.0%,-21.6,-3.0%,29.2
CCOC(=O)c1ccc(N=Cc2nc3ccccc3n2C)cc1,31.0%,11.1,-3.6%,-13.1,23.7%,-6.2
C=C(C)c1cccc(C(C)(C)NC(=O)Nc2cc(C)ccn2)c1,16.3%,30.2*,?,?,?,91.6*
Cc1ccc2[nH]c(C(=O)N/N=C/c3ccccc3C(=O)O)c(-c3ccccc3)c2c1,-20.3%[0.00184 µM],-6.0,3.5%,-18.7,0.738µM*,-2.3
COc1ccc(-c2cc(C(=O)Nc3ccc(S(N)(=O)=O)cc3)c3ccccc3n2)cc1OC,6.1%,-1.6,-11.9%,3.0,?,2.7
COCC(=O)N1c2nc(-c3ccco3)nn2C2(CCCCC2)[C@@H]2CCCC[C@@H]21,·,·,·,-12.2,·,·
Cc1cccc(-n2nnc(C(=O)N3CCc4ccccc4C3)c2N)c1,46.7%,29.4*,-17.0%,-9.1,22.8%,55.3*
Cc1nn(-c2ccccc2)c(C)c1C(=O)OCc1ccc(C#N)cc1,-10.5%,36.4*,12.6µM*,-1.4,4.9%,24.8
O=C(COC(=O)CNC(=O)c1ccc(-c2ccccc2)cc1)NCc1ccco1,-3.0%,3.6,12.9%,32.3,-5.1%,29.6
Nc1ccc(C23CC4CC(CC(CO)(C4)C2)C3)cc1,-4.3%,19.3*,15.2%,69.4,?,11.8
NC(=O)CSc1nc2c(c(=O)n1-c1ccccc1)C1(CCCCC1)Cc1ccccc1-2,-13.8%,0.9,0.1%,-93.4*,11.7µM*,-7.4
Cc1cc(C)c(NC(=O)COC(=O)C2=COCCO2)c(Cl)c1,-21.5%,·,-3.7%,-7.2,8.0%,·
Cc1ccc2sc(N(CCCN(C)C)C(=O)c3ccc(S(=O)(=O)N(C)Cc4ccccc4)cc3)nc2c1C,10.4µM*,·,3.55µM*,-22.9,11.7µM*,·
O=C(C[n+]1cccc(CNC(=O)c2ccc(OC(F)F)cc2)c1)Nc1ccccc1Cl,13.1µM*,-1.1,-6.1%,6.4,?,-13.7
COc1ccc2nc3oc(C(=O)N(C)c4ccc(Cl)cc4)cc3cc2c1,·,·,·,4.0,·,·
CCN(CC)CCNc1ccc2nnc(CCNS(=O)(=O)c3ccc(C)cc3)n2n1,-3.5%,2.4,16.2%,14.1,?,-17.6
COc1ccc2c(c1)-c1nc(N)sc1CC2,2.4%,2.6,?,?,-13.1%,9.6
Cc1ccc2[nH]c(CSc3nnc(NC(=O)c4ccccc4C)s3)cc(=O)c2c1,·,·,·,-73.7*,·,·
O=C(Nc1c2c(nc3ccccc13)CCCC2)c1ccccc1Cl,18.1%,-4.6,12.7%,-29.7,-17.8%,-9.2
O=C(CCl)N(Cc1cc(=O)[nH]c2ccccc12)c1ccccc1,10.4µM*,-2.5,?,-99.6*,10.4µM*,-6.7
CCc1ccc(OCC2c3cc(OC)c(OC)cc3CCN2C(=S)NC)cc1 (centres undefined),?,-2.0,?,222.6,?,-5.1
COc1cccc(/C=N/Nc2ncnc3c2ncn3Cc2ccccc2)c1O,1.85µM*,-1.8,?,-98.0*,2.33µM*,-4.8
CC(C)(C)C1CCNC(=O)CC1 (centres undefined),·,·,·,-10.4,·,·
SMILES,Pf growth 48h,Cycloheximide cs,HCV inhibitor,HCMV inh,Pf growth 96h,Shiga inhibitor
CCOc1ncccc1C(=O)Nc1cc(C(F)(F)F)ccc1N1CCOCC1,-23.6%,·,-26.6%,-67.2*,-29.8%,·
O=C(Nc1ccccc1N1CCCCC1)c1ccc([N+](=O)[O-])o1,10.4µM*,·,?,-32.2,8.28µM*,·
CN(C)C(=O)Oc1cccc(-c2cn3cc(Cl)ccc3n2)c1,142.8%,43.1*,?,-3.5,213.3%,57.9*
c1ccc(CN2CCC(Nc3nc(-c4ccccc4)nc4ccccc34)CC2)cc1,8.28µM*,-3.0,?,19.1,·,-12.5
CCC(=O)NC(=S)Nc1cccc(NC(=O)c2ccco2)c1,2.0%,-0.1,-3.5%,-14.8,?,-9.1
O=C(CN1CCN(c2ccc(C(F)(F)F)cn2)CC1)Nc1ccc2c(c1)OCO2,19.2%,15.3,?,-13.9,0.5%,5.8
N/C(=N\O)c1ccncc1,6.3%,-2.2,22.2%,45.9,14.1%,-7.3
CC(C)(C)c1cc(C(=O)N2CCc3ccccc3C2)ccn1,8.2%,13.2,1.9%,-37.3,-0.1%,3.2
NC(=O)c1ccccc1OCC(=O)N1CCC(Cc2ccccc2)CC1,?,·,8.91µM*,-68.4*,-24.9%,·
Cc1cccc(C)c1OCc1cc(C(=O)NCc2cn(C)nc2C)no1,-6.8%,12.8*,?,-24.1,?,8.3
COC(=O)/C=C1\OCc2cc(OC)c(OC)cc21,·,·,·,-4.2,·,·
O=Cc1ccc(Oc2cc(-c3ccccc3)nc(-c3ccccc3)n2)cc1,23.0%,-1.1,?,-19.4,13.1µM*,-6.9
COc1cccc(C(=O)NC23CC4CC(CC(C4)C2)C3)c1,38.5%,14.7*,12.6%,55.6,-19.7%,17.9
COc1ccccc1CNC(=O)C(=O)NCCC1CCCCN1S(=O)(=O)c1cccs1 (centres undefined),?,·,11.2µM*,-11.5,11.7µM*,·
NS(=O)(=O)c1ccc(NC(=O)c2cc(-c3ccccc3O)n[nH]2)cc1,?,-8.1,8.3%,-21.6,?,-1.3
O=C(OC1CCCCC1=O)c1ccc(F)c(S(=O)(=O)N2CCOCC2)c1 (centres undefined),?,·,28.3%,-16.3,17.9%,·
COc1cccc(-c2noc(-c3ccc(Br)o3)n2)c1,101.1%,32.3*,?,55.2,33.4%,109.0*
O=C(Cc1ccc(Cl)c(Cl)c1)Nc1cccc(S(=O)(=O)N2CCOCC2)c1,?,3.6,?,39.2,?,-4.9
O=C(Nc1ccc(S(=O)(=O)N2CCc3ccccc32)cc1)c1ccco1,?,1.5,8.91µM*,-80.7*,?,-16.5
O=C(CSc1ncc2c(n1)-c1ccccc1N(Cc1ccc(Cl)cc1)S2(=O)=O)c1ccc(Cl)cc1,·,·,·,0.1,·,·
CCCOC(=O)c1ccc(N)cc1,18.6%,·,·,·,-10.6%,·
Cc1c(C(=O)N2CCCCC2)c(S(=O)(=O)N2c3ccccc3CC2C)c(C)n1C (centres undefined),-7.6%,5.5,5.6%,18.7,-17.8%,1.7
COc1cc(CN2CCCC(C(=O)c3ccccc3SC)C2)cc(OC)c1 (centres undefined),0.0%,-5.7,11.2µM*,-15.8,11.7µM*,-9.5
CC(C)(C)c1ccc(C(CC(=O)O)NC(=O)Cc2ccc(F)cc2)cc1 (centres undefined),-26.6%,-6.1,·,·,?,19.1
CC1N(C)c2cc(NC(=O)c3ccco3)c(P(=O)(Nc3ccc([N+](=O)[O-])cc3)N3CCOCC3)cc2C1(C)C (centres undefined),5.86µM*,24.4,8.91µM*,?,9.28µM*,56.0*
